Measurements: PubChem BioAssay AID1347428 (National Center for Advancing Translational Sciences (NCATS), 2020)
The campaign covered roughly 91,000 compounds. About 290 (0.32%) were called active. Another 7% or so got no clear call; they are omitted. The call rests on the fitted dose curve; in most records, active means well fitted inhibition curve with a large enough effect; inconclusive means small, poorly fitted or top-dose-only effect; inactive means no such curve, though single readings can be large or run the other way. Shown is part of a subset that was picked to be rich in actives. Entries that show only a call come without a potency.
Further: nearly all actives have a fitted effect of over 25% in size.
Potency means the concentration at half of the fitted maximal effect.

The compounds below were run against Single-stranded DNA cytosine deaminase (Homo sapiens) (UniProt Q9GZX7) (assay: Primary qHTS assay for inhibitors of Activation Induced Cytidine Deaminase (AID): AID signal). Settings: AID deamination FRET fluorescence, UDG-coupled, 4 h; series mostly up to 115 µM.
Single-stranded DNA cytosine deaminase (Homo sapiens), sequence (Q9GZX7 whole entry, looked up): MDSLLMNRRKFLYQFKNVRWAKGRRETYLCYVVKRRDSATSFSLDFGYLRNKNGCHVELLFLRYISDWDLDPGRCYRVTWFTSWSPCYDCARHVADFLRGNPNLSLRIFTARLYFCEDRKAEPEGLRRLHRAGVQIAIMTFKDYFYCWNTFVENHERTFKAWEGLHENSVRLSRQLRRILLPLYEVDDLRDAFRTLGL
Excerpt: Assay Provider (PI) Patricia Gearhart Ph.D.
National Institute on Aging
National Institute of Health (NIH), Bethesda, MD
Assay Provider (PI) Rahul Kohli Ph.D.
Perelman School of Medicine
University of Pennsylvania, Philadelphia, PA
Activation-Induced Deaminase (AID) is a cytosine deaminase which converts cytosine into uracil within stretches of ssDNA. The presence of uracil in DNA initiates a cascade of mutagenic DNA repair to introduce point mutations and DNA double strand breaks. Specific targeting of AID to the immunoglobulin heavy chain loci (Igh) promotes mutagenesis in the antibody variable region for somatic hypermutation (SHM) or switch regions leading to class switch recombination (CSR). However, AID also plays a role in accumulating unnecessary mutations across the genome. Mis-targeting of AID results in the initiation of tumor development and leads to greater drug resistance among cancer cells when continually expressed. To identify an AID inhibitor, a small molecule library will be screened in collaboration with NCATS core facility at NIH. To confirm biological function, inhibitors will be examined in an in vitro murine B-cell activation assay and subsequent secondary validation screens. Top molecules will be further screened to identify inhibitory efficacy against a wild type primary splenocytes assay. Using these approaches, we hope to identify a small molecule with great efficacy and low toxicity for use as a molecular probe to further characterize AID's intricacies, or even as a therapeutic.
A FRET based analysis of cytosine deamination, was developed to identify potential inhibitors of AID catalytic activity. This screen has two signal output, Read 1 evaluates the AID inhibition response. The second readout (Read 2) evaluates UDG response and is uses as a counterscreen to exclude false positive inhibitors. Inhibition in AID and inactivity in the UDG signal is the desired outcome for this assay.
SEQUENCE No. (e.g., 1, 2, 3, etc.); […] (e.g., Cells, Incubation, Reagent, etc.); VALUE; DESCRIPTION
1a; Reagent; 3 uL; [4/3x] 1 uM AID/2.67 U/mL UDG
1b; Reagent; 3 uL; 2 U/mL UDG
1c; Reagent; 3 uL; 1 uM AID
2a; Compound; 46 nL; Follow-up plates (0.64 uM - 10 mM)
2b; Control; 46 nL; ATA ([…] - 10 mM)
3; Time; 10 min; incubation at room temperature
5; Time; 4 hr; incubation at room temperature
6; Reagent; 4 uL; [2x] 250 mM NaOH
7; Time; 15 sec; centrifuge at 1000 rpm
8; Time; 30 min; incubation at room temperature
9a; Detection; fluorescence (Read 1: AID); EnVision (PerkinElmer) plate reader, 540 excitation and 590 emission filters
9b; Detection; fluorescence (Read 2: UDG); EnVision (PerkinElmer) plate reader, 560 excitation and 665 emission filters
NOTES (numbers refer to sequence above)
1a; Reagents were dispensed in a medium-binding black solid-bottom Greiner plates (789176F) using a BioRptr liquid dispenser. Dispense 3 uL of [4/3x] 1 uM AID (provided by Kohli lab) and [4/3x] 2 U/mL UDG (NEB M0280L) into columns 1, 2, 5 to 48.
1b; Dispense 3 uL of [4/3x] 2 U/mL UDG into column 3.
1c; Dispense 3 uL of [4/3x] 1 uM AID into column 4.
2a; Compound (7-points [uM] (0.64; 3.2; 16; 80; 400; 2,000; 10,000; 20,000) double pin-transferred (Dip Factor = 2) using the Kalypsys (Wako USA) pintool equipped with a 1536 pinhead for a final concentration range of 7.32 nM - 114 uM.
2b; 10 mM Aurintricarboxylic Acid (Sigma A1895) (ATA, 8-point, n = 2, 1:2.5 dilution in column 2) double pin-transferred (Dip Factor = 2) using the Kalypsys (Wako USA) pintool equipped with a 1536 pinhead for a [final] range of 186 nM - 114 uM.
3; Room temperature incubation.
4; Dispense 1 uL of substrate mixture from the Kohli lab [4x] […] DJC20 and [4x] 250 nM DJC23 into columns 1 to 48 .
5; Room temperature incubation.
6; Dispense 4 uL of substrate mixture [2x] 250 mM NaOH into columns 1 to 48.
7; Centrifugation step to remove bubbles.
8; Room temperature incubation
9a; Fluorescence signal (column label AID) was read using the EnVision plate reader. […]
`COc1ccc(C(=O)/C(C#N)=C\c2ccccc2C(F)(F)F)cc1` was tested, and the Potency was “inactive”. With `COC(=O)c1ccc(C(=O)OC(C)C(=O)C23CC4CC(CC(C4)C2)C3)cc1` (configuration not stated) the Potency was “inactive”. In the case of `COc1cc(C(=O)NC2CCOC2=O)cc(OC)c1OC` (configuration not stated), the Potency was “inactive”. With `COCCn1cnnc1SC(C)C(=O)c1ccc(F)cc1` (configuration not stated) the Potency was “inactive”. For `CN(C)S(=O)(=O)c1ccc(NC(=O)COc2ccc3cc(Br)ccc3c2)cc1`, the Potency was “inactive”. With `Cc1cc(Br)cc(C)c1O` the Potency was “inactive”. In the case of `Cc1ccccc1NC(=O)CSC1=C(C#N)C(c2ccccc2F)CC(=O)N1` (configuration not stated), the Potency was “inactive”. `COc1ccc(C2Nc3ccccc3C(=O)N2c2ccc(C)cc2)cc1CN1CCOCC1` (configuration not stated) was tested, and the Potency was “inactive”. For `COc1cc(C2SCCS2)ccc1OC(=O)c1ccc2c(c1)NC(=O)CS2`, the Potency was “inactive”. With `O=C(c1cc2ccccc2o1)c1ccc(F)cc1F` the Potency was “inactive”. `O=C(Nc1ccc(Br)cc1)C(c1ccccc1)C1CCCC1` (configuration not stated) was tested, and the Potency was “inactive”. With `O=C(NCc1ccc(F)cc1)NC1CC1` the Potency was “inactive”. For `CSc1ccc(C)c(C(=O)NCC2CC2)c1`, the Potency was “inactive”. With `CC(C)CNC(=O)NC1=C(C#N)C(C)(C)Cc2ccccc21` the Potency was “inactive”. In the case of `Cc1c(C)n(Cc2ccc(Cl)cc2)c2ccc(C(=O)N3CCN(c4ccccc4F)CC3)cc12`, the Potency was “inactive”. With `CCCCn1c(N2CCN(CCc3ccccc3)CC2)nc2c1c(=O)[nH]c(=O)n2C` the Potency was “inactive”. `COc1ccc(OC)c(-n2cnc3c2NC(=O)CC3c2ccsc2)c1` (configuration not stated) was tested, and the Potency was “inactive”. `Cc1cc(C)c(NC(=O)C(C)Oc2ccc(C#N)cc2)c(C)c1` (configuration not stated) was tested, and the Potency was “inactive”. For `O=C(O)Cn1cccc(C(F)(F)F)c1=O`, the Potency was “inactive”. `O=C(O)CCCC(=O)N1CCN(c2ccc(Cl)c(Cl)c2)CC1` was tested, and the Potency was “inactive”. For `Cc1cc(Nc2ccccc2)n2nc(Cc3ccc(Cl)cc3)nc2n1`, the Potency was “inactive”. For `CCCCn1c(CNC(=O)C23CC4CC(CC(C4)C2)C3)nnc1SCC(=O)Nc1ccc(C)cc1`, the Potency was 44.7 µM (active). In the case of `CC1CCc2cc(F)ccc2N1C(=O)C1(C)CC1(Br)Br` (configuration not stated), the Potency was “inactive”. In the case of `CC(C)c1ccc(Cn2c(COc3ccccc3)nc3ccccc32)cc1`, the Potency was “inactive”. In the case of `Cn1c(=O)n(Cc2ccccc2)c(=O)c2c1nc(NCc1ccccc1)n2Cc1ccccc1`, the Potency was “inactive”. With `O=C(/C=C/c1ccc(OCc2ccccc2)cc1)c1cccnc1` the Potency was “inactive”. For `Cc1noc(C)c1COc1cccc(C(=O)Nc2ccc(S(=O)(=O)NCc3ccco3)cc2)c1`, the Potency was “inactive”. In the case of `CNc1snc(C)c1C(=O)N(C)CCOc1ccccc1C`, the Potency was “inactive”. In the case of `CCC/C=N/NC(=O)c1ccc(C)cc1C`, the Potency was “inactive”. `CCOc1ccc(C(=O)Nc2cc(C(F)(F)F)ccc2Cl)cc1Cl` was tested, and the Potency was “inactive”. With `CN(CCOc1ccc(Br)cc1)C(=O)CSc1nnnn1C` the Potency was “inactive”. With `O=C(NCCc1ccc(C(F)(F)F)cc1)c1ccccn1` the Potency was “inactive”.
